Active and inactive are the calls of the source.
How the values were obtained:
[1] = E. coli DRC41 culture turbidity changes, primary screen, E. coli filamentation inducer project, strain DRC41, OD650, 48 h (AID 1152);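 note: E. coli MC1000 strain DRC41 lacking acrAB efflux pump and sulA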; conditions: E. coli DRC41 (acrAB sulA), higher = more signal, called active from +8 up or from −8 down
[2] = small-molecule binders of probe aLefty1, primary screen, biochemical, small-molecule microarray, 635/667 nm fluorescence (AID 1153); conditions: higher = more signal;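 note: score merges spot fluorescence with signal-to-noise ratio from the scanned slide images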
[3] = PSAC antagonists in infected red cells, primary screen, cell-based, P. falciparum Indochina, OD700, 1 h (AID 1154); conditions: P. falciparum Indochina infected RBC osmotic lysis, higher = more signal, called active from +8 up or from −8 down
[4] = PSAC antagonists in infected red cells, primary screen, cell-based, P. falciparum Indochina, OD700, 2 h (AID 1155);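 note: lysis reports solute entry through the parasite surface anion channel PSAC; channel blockers reduce lysis of infected cells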; conditions: P. falciparum Indochina infected erythrocytes, osmotic lysis OD700; higher = more signal, called active from +8 up or from −8 down
[5] = osmotic lysis modulators in infected erythrocytes, primary screen, PSAC antagonist project, cell-based, P. falciparum Indochina, OD700, 3 h (AID 1156); conditions: higher = more signal, called active from +8 up or from −8 down
[6] = PSAC antagonists in infected red cells, primary screen, cell-based, P. falciparum Indochina, OD700, 18 h (AID 1157); conditions: P. falciparum Indochina infected erythrocytes, osmotic lysis OD700, 18 h; higher = more signal, called active from +8 up or from −8 down
[7] = modulators of S6 phosphorylation in cells, primary screen, cell-based, A549, cytoblot, luminescence, serum-stimulated (AID 1158); conditions: A549 phospho-S6 cytoblot, 5 h, higher = more signal;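 note: serum-stimulated A549 lung adenocarcinoma cells; signal is phosphorylated S6 detected by cytoblot immunostaining with HRP secondary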
[8] = biological target: NADPH oxidase 2 (Homo sapiens) (UniProt P04839); test: NOX2-dependent H2O2 signal modulators, primary screen, NOX inhibitor project, cell-based, HEK293-NOX2, PMA-stimulated, Amplex Red fluorescence (AID 1159); conditions: 45 min, higher = more signal, called active from +8 up or from −8 down; note: test concentration not given here
Sequence of NADPH oxidase 2 (Homo sapiens) (P04839 whole entry, looked up): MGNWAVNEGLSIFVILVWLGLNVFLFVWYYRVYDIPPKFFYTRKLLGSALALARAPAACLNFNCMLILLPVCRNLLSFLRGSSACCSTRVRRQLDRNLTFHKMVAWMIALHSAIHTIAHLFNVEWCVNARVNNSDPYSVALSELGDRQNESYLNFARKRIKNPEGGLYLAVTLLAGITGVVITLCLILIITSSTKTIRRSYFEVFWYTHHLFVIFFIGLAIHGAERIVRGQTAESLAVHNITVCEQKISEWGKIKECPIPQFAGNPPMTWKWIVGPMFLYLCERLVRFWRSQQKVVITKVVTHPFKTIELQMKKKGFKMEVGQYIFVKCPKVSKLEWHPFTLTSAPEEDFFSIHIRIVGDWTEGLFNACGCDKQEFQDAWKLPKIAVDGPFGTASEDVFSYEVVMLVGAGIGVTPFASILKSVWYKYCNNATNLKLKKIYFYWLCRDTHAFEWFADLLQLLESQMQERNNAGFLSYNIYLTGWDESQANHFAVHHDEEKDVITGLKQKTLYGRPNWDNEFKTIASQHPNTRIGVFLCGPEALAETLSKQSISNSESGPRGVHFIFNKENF

[9] = biological target: NADPH oxidase 4 (Homo sapiens) (UniProt Q9NPH5); test: NOX4-dependent H2O2 signal modulators, primary screen, NOX inhibitor project, cell-based, HEK293-NOX4, tetracycline-induced, Amplex Red fluorescence (AID 1160); conditions: 45 min, higher = more signal, called active from +8 up or from −8 down
Sequence of NADPH oxidase 4 (Homo sapiens) (Q9NPH5 whole entry, looked up): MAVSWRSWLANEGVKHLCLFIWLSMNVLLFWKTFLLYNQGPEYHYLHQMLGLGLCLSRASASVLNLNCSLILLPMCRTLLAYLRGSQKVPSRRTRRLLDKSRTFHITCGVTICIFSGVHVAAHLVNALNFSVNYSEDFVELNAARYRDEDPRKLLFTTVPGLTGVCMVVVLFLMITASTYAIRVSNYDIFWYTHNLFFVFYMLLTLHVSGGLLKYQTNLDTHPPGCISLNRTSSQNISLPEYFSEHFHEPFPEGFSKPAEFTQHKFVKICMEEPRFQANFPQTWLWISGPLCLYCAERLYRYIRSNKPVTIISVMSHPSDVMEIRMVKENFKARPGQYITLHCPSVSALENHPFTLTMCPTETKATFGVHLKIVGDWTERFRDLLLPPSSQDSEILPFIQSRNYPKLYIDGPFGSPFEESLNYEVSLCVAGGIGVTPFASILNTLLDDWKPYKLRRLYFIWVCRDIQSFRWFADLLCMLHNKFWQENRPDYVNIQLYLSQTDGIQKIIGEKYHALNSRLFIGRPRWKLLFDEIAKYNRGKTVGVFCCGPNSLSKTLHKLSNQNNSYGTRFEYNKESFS

[10] = biological target: NADPH oxidase 5 (Homo sapiens) (UniProt Q96PH1); test: NOX5-dependent H2O2 signal modulators, primary screen, NOX inhibitor project, cell-based, HEK293-NOX5, Amplex Red fluorescence (AID 1161); conditions: HEK293-NOX5, ionomycin, 45 min, higher = more signal
Sequence of NADPH oxidase 5 (Homo sapiens) (Q96PH1 whole entry, looked up): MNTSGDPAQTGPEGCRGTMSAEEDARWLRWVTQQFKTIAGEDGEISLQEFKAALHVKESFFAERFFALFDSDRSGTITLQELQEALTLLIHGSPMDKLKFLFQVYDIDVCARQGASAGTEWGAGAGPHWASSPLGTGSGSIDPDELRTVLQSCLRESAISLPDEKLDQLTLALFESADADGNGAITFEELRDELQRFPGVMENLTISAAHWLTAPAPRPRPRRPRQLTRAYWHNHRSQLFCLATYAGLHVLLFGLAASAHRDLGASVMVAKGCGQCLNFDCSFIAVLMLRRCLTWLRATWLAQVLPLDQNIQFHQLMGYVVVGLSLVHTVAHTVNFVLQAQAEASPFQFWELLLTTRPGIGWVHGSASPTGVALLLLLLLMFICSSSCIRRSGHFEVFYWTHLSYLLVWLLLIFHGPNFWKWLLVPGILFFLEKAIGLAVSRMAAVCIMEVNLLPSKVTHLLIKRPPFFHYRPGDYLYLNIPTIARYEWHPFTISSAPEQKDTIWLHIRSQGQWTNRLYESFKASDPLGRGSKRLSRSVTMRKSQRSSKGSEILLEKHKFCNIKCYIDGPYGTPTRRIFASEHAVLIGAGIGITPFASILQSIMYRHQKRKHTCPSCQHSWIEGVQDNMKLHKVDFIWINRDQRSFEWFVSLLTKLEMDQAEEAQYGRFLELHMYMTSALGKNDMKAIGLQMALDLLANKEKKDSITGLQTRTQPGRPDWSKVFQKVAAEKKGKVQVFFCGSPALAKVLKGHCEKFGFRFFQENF

| SMILES | z-score [1] | composite z-score [2] | z-score [3] | z-score [4] | z-score [5] | z-score [6] | z-score [7] | z-score [8] | z-score [9] | z-score [10] |
| --- | --- | --- | --- | --- | --- | --- | --- | --- | --- | --- |
| C[C@@H](c1ccccc1)N1C(=O)[C@H]2[C@H]3[C@H](O)C=CC(=O)[C@@H]3CC[C@H]2C1=O | -0.0347 (inactive) | -0.193 | -0.352 (inactive) | 0.101 (inactive) | -0.555 (inactive) | -0.284 (inactive) | 0.674 | 1.56 (inactive) | -0.0276 (inactive) | -0.276 |
| CCOC(=O)NN=C1C[C@@H](O)[C@@H](O)[C@@H]2[C@@H]3C(=O)N(C4CCCCC4)C(=O)[C@@H]3CC[C@H]12 | -1.02 (inactive) | -0.288 | 3.79 (inactive) | 0.323 (inactive) | 0.822 (inactive) | 0.574 (inactive) | -0.0238 | 2.18 (inactive) | -1.17 (inactive) | -1.46 |
| COc1ccc(COC(=O)NN=C2C[C@@H](O)[C@@H](O)[C@@H]3[C@@H]4C(=O)N(Cc5ccc6c(c5)OCO6)C(=O)[C@@H]4CC[C@@H]23)cc1 | 0.306 (inactive) | 1.15 | 11.8 (active) | 0.801 (inactive) | 0.819 (inactive) | -1.17 (inactive) | 1.27 | -0.377 (inactive) | 0.343 (inactive) | 0.964 |
| CCN(CC)c1ccc(N2CC=CC34O[C@@H]5/C=C\CCC(C)OC(=O)C5[C@H]3C(=O)N(CCCO)[C@@H]4C2=O)cc1 (stereo not given in full) | -0.074 (inactive) | -0.191 | 1.43 (inactive) | -0.223 (inactive) | -0.0086 (inactive) | -0.18 (inactive) | -0.473 | 0.056 (inactive) | -1.51 (inactive) | 0.975 |
| O=C1O[C@@H](c2ccccc2)[C@@H](c2ccccc2)N2[C@@H](c3ccc(OCCO)cc3)[C@]3(C(=O)Nc4ccccc43)[C@@H](C(=O)N3CCN(c4ncccn4)CC3)[C@H]12 | 0.777 (inactive) | -0.0347 | 17.4 (active) | 3.91 (inactive) | 2.06 (inactive) | 1.28 (inactive) | -0.183 | 1.09 (inactive) | 0.368 (inactive) | 1 |
| CO[C@H]1O[C@H](CO)[C@@H](OC(=O)Nc2ccc(C#N)cc2)[C@H](OC(=O)c2cc3ccccc3[nH]2)[C@H]1OC(=O)c1cc2ccccc2[nH]1 | 2.89 (inactive) | 0.254 | 3.44 (inactive) | 0.178 (inactive) | 1.71 (inactive) | -0.418 (inactive) | 2.06 | -3.9 (inactive) | -0.214 (inactive) | -4.49 |
| CN(C)C(=O)[C@@]1(Cc2ccccc2)N=C(c2ccc(OCCCO)cc2)O[C@H]1c1ccccc1CN=[N+]=[N-] | 0.374 (inactive) | 0.981 | 14.9 (active) | 1.15 (inactive) | 0.882 (inactive) | 0.0009 (inactive) | -0.474 | -1.75 (inactive) | 1.17 (inactive) | 0.163 |
| O=C1[C@H]2[C@H]3[C@H](O)[C@H](O)CC(=NOC[C@@H](O)COCc4ccco4)[C@H]3CC[C@H]2C(=O)N1Cc1ccc2c(c1)OCO2 | 0.198 (inactive) | -0.147 | 8.99 (active) | 1.02 (inactive) | 0.107 (inactive) | 0.229 (inactive) | -0.552 | -0.377 (inactive) | 0.718 (inactive) | 0.00627 |
| C=C(COC)/C(=C/C[C@H](OC(=O)c1ccncc1)c1ccc(CO)o1)c1cc(C(=O)OC)ccc1OC | 0.165 (inactive) | 0.188 | 2.65 (inactive) | 0.189 (inactive) | 0.656 (inactive) | 0.013 (inactive) | -0.0278 | -0.564 (inactive) | 0.0937 (inactive) | -0.413 |
| C[C@@H]1C=CCC(=O)OC[C@H](C)C(=O)OC[C@H]2O[C@H]1C=C[C@H]2O | 0.0366 (inactive) | -0.15 | 1.17 (inactive) | 0.714 (inactive) | 0.0284 (inactive) | 0.254 (inactive) | 1.68 | -0.648 (inactive) | -2.12 (inactive) | -0.384 |
| C=CCOC(=O)[C@H]1[C@@H]2C(=O)O[C@@H](c3ccccc3)[C@@H](c3ccccc3)N2[C@@H](c2ccc(OCCOC(=O)[C@H]3C[C@H]4C(=O)N[C@@H](Cc5ccccc5)C(=O)N4[C@H]3c3ccc(O)cc3)cc2)[C@]12C(=O)Nc1ccccc12 | 0.561 (inactive) | -0.263 | 2.5 (inactive) | 1.2 (inactive) | -4 (inactive) | 0.988 (inactive) | 0.338 | 1.83 (inactive) | 0.898 (inactive) | 1.44 |
| COCC(=C=CC[C@@H](O)c1ccccc1OCCO)CCO | 0.825 (inactive) | -0.0501 | 2.69 (inactive) | -0.0233 (inactive) | 0.454 (inactive) | 0.16 (inactive) | 0.613 | 1.64 (inactive) | 0.992 (inactive) | -0.132 |
| CCOC(=O)NN=C1C[C@@H](O)[C@@H](O)[C@@H]2[C@@H]3C(=O)N(C4CCCCC4)C(=O)[C@@H]3CC[C@@H]12 | -0.0671 (inactive) | -0.147 | 1.61 (inactive) | 0.0554 (inactive) | -1.02 (inactive) | -0.039 (inactive) | 0.492 | -0.000129 (inactive) | 0.328 (inactive) | -0.121 |
| CC(CCN1CCc2nc(-c3ccccc3)c(-c3ccccc3)cc2C1)=NO[C@H](C)c1cn([C@@H]2COC[C@H]2O)nn1 | 0.548 (inactive) | 0.0026 | 4.09 (inactive) | 0.722 (inactive) | 1.56 (inactive) | 0.391 (inactive) | 0.387 | -2.96 (inactive) | 0.289 (inactive) | -0.331 |
| [N-]=[N+]=NCc1ccccc1C[C@]1(C(=O)NCc2ccccc2)N=C(c2ccc(OCCCO)cc2)O[C@H]1c1ccccc1N=[N+]=[N-] | 0.0901 (inactive) | -0.7 | 30.6 (active) | 30.6 (active) | 2.72 (inactive) | 3.32 (inactive) | -0.275 | -0.349 (inactive) | -0.15 (inactive) | -1.66 |
| CC(=O)OC[C@H]1O[C@H](CCON=C[C@@H](C)[C@H](OCc2ccccc2)C(C)C)C=C[C@@H]1OC(C)=O | -2.02 (inactive) | -0.313 | 1.25 (inactive) | 0.412 (inactive) | 1.01 (inactive) | 0.367 (inactive) | -0.297 | -0.953 (inactive) | -0.218 (inactive) | -2.17 |
| COCCCNC(=O)[C@]1(Cc2ccccc2)N=C(c2ccc(OCCCO)cc2)O[C@@H]1c1ccccc1 | -1.43 (inactive) | 0.301 | 26.9 (active) | 18.6 (active) | 0.972 (inactive) | 2.34 (inactive) | -0.612 | -1.04 (inactive) | 0.654 (inactive) | 1.1 |
| CO[C@H]([C@@H](C)[C@H](OC)c1ccccc1)[C@H](C)[C@@H](OC)[C@H](C)C(C)=O | -0.558 (inactive) | -0.288 | 0.815 (inactive) | 0.196 (inactive) | -0.181 (inactive) | 0.269 (inactive) | -0.2 | -0.0369 (inactive) | 0.0305 (inactive) | 0.447 |
| CCOC(=O)CCN1C(=O)[C@H]2[C@H]3[C@H](O)[C@H](O)CC(=NOC[C@@H](O)COCc4ccco4)[C@@H]3CC[C@H]2C1=O | 0.401 (inactive) | 0.0861 | 3.93 (inactive) | 0.63 (inactive) | -0.403 (inactive) | 0.403 (inactive) | -0.426 | 0.48 (inactive) | 0.771 (inactive) | 0.6 |
| COc1cccc([C@H]2Oc3ccc(OC)cc3C(=NO[C@H](C)c3cn([C@@H]4COC[C@H]4O)nn3)[C@@H]2O)c1 | -1.79 (inactive) | -0.235 | 0.162 (inactive) | -1.17 (inactive) | 1.91 (inactive) | -1.69 (inactive) | 0.444 | -0.683 (inactive) | -0.721 (inactive) | -3.94 |
| COC(=O)[C@H](C)NC(=O)CCC1CC(OC(=O)NCc2cccc3ccccc23)CC2(CCCC(COC(=O)NCCc3ccc(Cl)cc3)O2)O1 (stereo not given in full) | 0.434 (inactive) | -0.375 | 0.119 (inactive) | -0.214 (inactive) | -0.801 (inactive) | -0.193 (inactive) | 0.362 | 0.779 (inactive) | 1.18 (inactive) | 1.55 |
| C=COC[C@H]1CN2[C@@H](CC[C@@H](C)[C@@H]2c2ccc(Br)cc2)C(=O)O1 | -1.63 (inactive) | 0.0402 | -0.591 (inactive) | -2.06 (inactive) | -0.655 (inactive) | -1.99 (inactive) | 1.54 | -0.427 (inactive) | 0.102 (inactive) | 0.574 |
| COc1ccc(O[C@H]2C=C[C@@H](c3ccccc3)O[C@@H]2COC(=O)CCC(C)=NOCC[C@@H]2C=C[C@H](OC(C)=O)[C@@H](COC(C)=O)O2)cc1 | -0.445 (inactive) | -0.0176 | 8.07 (active) | 1.2 (inactive) | 1 (inactive) | 0.588 (inactive) | -0.268 | -1.64 (inactive) | -0.327 (inactive) | -2.19 |
| [N-]=[N+]=NCc1ccccc1[C@@H]1OC(c2ccc(OCCCO)cc2)=N[C@]1(Cc1ccccc1)C(=O)N1CCOCC1 | 0.854 (inactive) | 0.904 | 16.7 (active) | 2.9 (inactive) | 2.49 (inactive) | 1.01 (inactive) | 0.131 | -1.85 (inactive) | -0.253 (inactive) | -1.21 |
| COc1ccc(-c2ccc3c(n2)CCCN3CC(O)CN2CCCc3nc(C)c(C)cc32)cc1 (stereo not given) | 0.125 (inactive) | 0.864 | 5.76 (inactive) | 0.894 (inactive) | 0.661 (inactive) | 0.0758 (inactive) | -0.0509 | 1.05 (inactive) | -0.305 (inactive) | -1.35 |
| O=C1C2=CC[C@H]3C(=O)N(Cc4ccc5c(c4)OCO5)C(=O)[C@H]3[C@H]2[C@H](O)[C@@H]2O[C@H]12 | 0.0561 (inactive) | -0.0464 | -1 (inactive) | -0.507 (inactive) | -0.906 (inactive) | 0.0094 (inactive) | 0.116 | -0.382 (inactive) | -0.111 (inactive) | 0.104 |

— PubChem BioAssay
